The results in this text go back to publication PMC7862700, “An all-to-all approach to the identification of sequence-specific readers for epigenetic DNA modifications on cytosine”.

Common to all, as to assay: DAPPL (digital affinity profiling via proximity ligation, sequencing); 10 mM Tris-HCl pH 7.5, 50 mM NaCl, 1 mM DTT, 4% glycerol, room temperature, 30 min; GST-TFs on glutathione beads, 16-mer random dsDNA library, 0.1% formaldehyde crosslink after washing; high values mean tight binding
One experiment deals with T1, FEV (Homo sapiens, UniProt Q99581 1-238).
T1 sequence: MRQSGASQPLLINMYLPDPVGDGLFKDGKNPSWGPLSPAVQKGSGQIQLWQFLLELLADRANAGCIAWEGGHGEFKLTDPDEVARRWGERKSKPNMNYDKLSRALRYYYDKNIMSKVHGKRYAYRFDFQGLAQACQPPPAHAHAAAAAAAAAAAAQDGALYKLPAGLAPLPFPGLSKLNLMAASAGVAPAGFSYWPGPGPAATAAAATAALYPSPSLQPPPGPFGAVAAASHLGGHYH
The following applies: protein: recombinant; tags: N-terminal GST; dsDNA, one strand shown. The method, boiled down: (§1)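 Binding signal is each hexamer's read frequency for a factor divided by its frequency in the tag-only sample. The factors were GST-fused human transcription factors from yeast, captured on glutathione beads, DNA-barcoded and pooled with that sample. Pools were incubated with 200 nmole of a random double-stranded 16-mer DNA library in Tris/NaCl/DTT/glycerol buffer at room temperature for 30 min, then washed, crosslinked with 0.1% formaldehyde, proximity-ligated with BsaI/T4 ligase (1 h, 37 °C), PCR-amplified and sequenced on an Illumina NextSeq500.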

For the next experiment, the target named is ETV5 (Homo sapiens, UniProt P41161 1-510). As to conditions: protein: recombinant; tags: N-terminal GST; dsDNA, one strand shown. The method, boiled down: as §1
ETV5, sequence (P41161 whole entry): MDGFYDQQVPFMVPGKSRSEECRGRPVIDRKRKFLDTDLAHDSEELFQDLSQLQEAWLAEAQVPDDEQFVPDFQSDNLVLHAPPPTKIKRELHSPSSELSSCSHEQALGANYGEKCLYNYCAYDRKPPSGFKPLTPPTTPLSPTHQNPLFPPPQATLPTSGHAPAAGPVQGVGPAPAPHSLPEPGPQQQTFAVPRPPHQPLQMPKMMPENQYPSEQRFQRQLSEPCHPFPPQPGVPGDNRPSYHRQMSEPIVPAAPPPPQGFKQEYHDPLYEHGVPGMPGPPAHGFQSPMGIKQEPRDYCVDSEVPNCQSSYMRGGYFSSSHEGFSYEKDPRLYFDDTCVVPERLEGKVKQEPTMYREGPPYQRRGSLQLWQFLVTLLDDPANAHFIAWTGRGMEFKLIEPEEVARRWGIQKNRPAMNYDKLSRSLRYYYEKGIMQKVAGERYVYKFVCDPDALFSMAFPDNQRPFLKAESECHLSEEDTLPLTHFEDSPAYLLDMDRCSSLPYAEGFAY
The target in another experiment is HSF1 (Homo sapiens, UniProt Q00613 1-529). The following applies: protein: recombinant; tags: N-terminal GST; chain copies: 3; dsDNA, one strand shown. The method, boiled down:
as §1

For the next experiment, the target named is T2, SPIC (Homo sapiens, UniProt Q8N5J4 1-248).
T2 sequence: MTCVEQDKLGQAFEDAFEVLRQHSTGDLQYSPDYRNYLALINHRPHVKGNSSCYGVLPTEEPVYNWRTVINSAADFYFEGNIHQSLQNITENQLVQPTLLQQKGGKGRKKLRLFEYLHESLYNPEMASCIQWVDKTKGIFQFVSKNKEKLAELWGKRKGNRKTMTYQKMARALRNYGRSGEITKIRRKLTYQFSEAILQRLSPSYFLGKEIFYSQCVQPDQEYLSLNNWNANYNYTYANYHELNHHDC
As to conditions: protein: recombinant; tags: N-terminal GST; dsDNA, one strand shown. The method, boiled down: as §1

The target in a further experiment is ELF4 (Homo sapiens, UniProt Q99607 1-663). As to conditions: protein: recombinant; tags: N-terminal GST; dsDNA, one strand shown. Put shortly:
as §1

The next experiment addresses T3, ELK4 (Homo sapiens, UniProt P28324-2 1-405).
T3 sequence: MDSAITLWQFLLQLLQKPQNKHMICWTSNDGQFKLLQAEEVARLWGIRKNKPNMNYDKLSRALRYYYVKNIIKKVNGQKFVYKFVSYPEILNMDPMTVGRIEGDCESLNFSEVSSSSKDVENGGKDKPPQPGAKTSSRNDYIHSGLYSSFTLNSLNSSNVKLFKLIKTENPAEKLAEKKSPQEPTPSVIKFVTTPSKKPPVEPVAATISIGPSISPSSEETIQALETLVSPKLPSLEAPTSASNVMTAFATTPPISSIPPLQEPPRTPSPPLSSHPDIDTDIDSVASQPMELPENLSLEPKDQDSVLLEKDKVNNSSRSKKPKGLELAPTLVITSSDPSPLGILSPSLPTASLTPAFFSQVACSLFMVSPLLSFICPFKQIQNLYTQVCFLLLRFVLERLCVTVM
As to conditions: protein: recombinant; tags: N-terminal GST; dsDNA, one strand shown. Put shortly: as §1

The next experiment deals with T4, ETV2 (Homo sapiens, UniProt O00321 1-342).
T4 sequence: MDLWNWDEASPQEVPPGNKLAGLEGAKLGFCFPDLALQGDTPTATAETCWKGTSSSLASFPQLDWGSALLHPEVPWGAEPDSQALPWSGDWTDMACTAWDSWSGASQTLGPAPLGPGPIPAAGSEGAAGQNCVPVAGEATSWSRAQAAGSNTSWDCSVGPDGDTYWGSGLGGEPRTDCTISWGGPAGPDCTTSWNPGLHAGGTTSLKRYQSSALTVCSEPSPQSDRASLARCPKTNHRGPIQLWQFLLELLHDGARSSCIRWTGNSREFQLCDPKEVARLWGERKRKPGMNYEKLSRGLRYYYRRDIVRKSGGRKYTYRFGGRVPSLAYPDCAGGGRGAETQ
As to conditions: protein: recombinant; tags: N-terminal GST; dsDNA, one strand shown. The method, boiled down:
as §1

In another experiment the target is T5, ELF3 (Homo sapiens, UniProt P78545 1-371).
T5 sequence: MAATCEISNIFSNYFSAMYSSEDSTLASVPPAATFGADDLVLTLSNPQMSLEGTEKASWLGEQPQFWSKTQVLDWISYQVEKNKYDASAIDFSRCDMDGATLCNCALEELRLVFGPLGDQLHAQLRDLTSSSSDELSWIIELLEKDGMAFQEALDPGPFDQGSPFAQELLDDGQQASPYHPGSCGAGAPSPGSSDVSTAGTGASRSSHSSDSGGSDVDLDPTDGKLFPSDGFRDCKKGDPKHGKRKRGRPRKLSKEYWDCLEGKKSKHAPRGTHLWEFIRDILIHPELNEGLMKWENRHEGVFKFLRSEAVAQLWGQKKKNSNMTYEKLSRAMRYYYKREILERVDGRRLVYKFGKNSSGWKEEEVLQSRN
As to conditions: protein: recombinant; tags: N-terminal GST; dsDNA, one strand shown. The method, boiled down:
as §1

A further experiment concerns the target CRX (Homo sapiens, UniProt O43186 1-299). As to conditions: protein: recombinant; tags: N-terminal GST; dsDNA, one strand shown. The method, boiled down: as §1
For the next experiment, the target named is ETV1 (Homo sapiens, UniProt P50549 1-477). The following applies: protein: recombinant; tags: N-terminal GST; dsDNA, one strand shown. Put shortly:
as §1

The next experiment has as its target T6, ERF (Homo sapiens, UniProt P50548 1-548).
T6 sequence: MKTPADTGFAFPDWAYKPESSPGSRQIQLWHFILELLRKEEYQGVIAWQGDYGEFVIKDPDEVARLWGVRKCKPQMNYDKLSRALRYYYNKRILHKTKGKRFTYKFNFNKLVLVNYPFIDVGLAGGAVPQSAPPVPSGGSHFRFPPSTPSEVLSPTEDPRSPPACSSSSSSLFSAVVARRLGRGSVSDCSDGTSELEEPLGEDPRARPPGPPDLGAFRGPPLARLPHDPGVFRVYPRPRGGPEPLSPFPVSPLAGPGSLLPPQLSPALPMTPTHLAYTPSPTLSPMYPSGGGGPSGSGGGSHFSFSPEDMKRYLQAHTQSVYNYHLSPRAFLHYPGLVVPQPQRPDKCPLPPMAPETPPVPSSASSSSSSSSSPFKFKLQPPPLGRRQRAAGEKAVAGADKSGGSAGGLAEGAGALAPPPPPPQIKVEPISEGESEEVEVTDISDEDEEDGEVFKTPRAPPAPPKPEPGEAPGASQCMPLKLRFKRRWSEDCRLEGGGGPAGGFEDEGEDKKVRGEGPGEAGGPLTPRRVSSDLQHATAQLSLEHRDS
As to conditions: protein: recombinant; tags: N-terminal GST; dsDNA, one strand shown. Put shortly: as §1

Another experiment concerns the target T7, ETV3L (Homo sapiens, UniProt Q6ZN32 1-361).
T7 sequence: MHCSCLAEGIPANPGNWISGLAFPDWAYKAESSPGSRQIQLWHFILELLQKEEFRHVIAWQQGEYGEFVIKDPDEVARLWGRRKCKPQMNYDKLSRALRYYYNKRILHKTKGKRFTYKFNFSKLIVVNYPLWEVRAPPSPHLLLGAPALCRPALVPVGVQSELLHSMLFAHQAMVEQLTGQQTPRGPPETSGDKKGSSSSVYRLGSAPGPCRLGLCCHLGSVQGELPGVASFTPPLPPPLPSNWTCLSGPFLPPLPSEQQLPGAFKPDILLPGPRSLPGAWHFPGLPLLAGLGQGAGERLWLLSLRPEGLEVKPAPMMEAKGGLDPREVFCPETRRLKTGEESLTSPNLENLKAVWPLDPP
As to conditions: protein: recombinant; tags: N-terminal GST; dsDNA, one strand shown. The method, boiled down: as §1

A further experiment concerns the target T8, ETS2 (Homo sapiens, UniProt P15036 1-469).
T8 sequence: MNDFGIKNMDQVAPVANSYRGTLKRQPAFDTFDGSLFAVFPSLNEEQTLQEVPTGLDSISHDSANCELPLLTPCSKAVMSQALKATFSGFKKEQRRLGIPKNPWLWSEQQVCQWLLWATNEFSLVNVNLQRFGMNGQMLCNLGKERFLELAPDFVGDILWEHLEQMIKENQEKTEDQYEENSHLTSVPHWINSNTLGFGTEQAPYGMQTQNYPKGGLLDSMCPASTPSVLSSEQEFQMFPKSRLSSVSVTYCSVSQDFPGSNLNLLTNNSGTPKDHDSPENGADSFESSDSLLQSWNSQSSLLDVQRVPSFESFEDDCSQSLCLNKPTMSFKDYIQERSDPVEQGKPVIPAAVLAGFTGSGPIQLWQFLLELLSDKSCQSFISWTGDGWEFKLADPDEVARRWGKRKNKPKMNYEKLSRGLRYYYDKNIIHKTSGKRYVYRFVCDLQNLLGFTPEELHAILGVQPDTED
As to conditions: protein: recombinant; tags: N-terminal GST; dsDNA, one strand shown. The method, boiled down:
as §1

Another experiment concerns the target T9, SPDEF (Homo sapiens, UniProt O95238 1-335).
T9 sequence: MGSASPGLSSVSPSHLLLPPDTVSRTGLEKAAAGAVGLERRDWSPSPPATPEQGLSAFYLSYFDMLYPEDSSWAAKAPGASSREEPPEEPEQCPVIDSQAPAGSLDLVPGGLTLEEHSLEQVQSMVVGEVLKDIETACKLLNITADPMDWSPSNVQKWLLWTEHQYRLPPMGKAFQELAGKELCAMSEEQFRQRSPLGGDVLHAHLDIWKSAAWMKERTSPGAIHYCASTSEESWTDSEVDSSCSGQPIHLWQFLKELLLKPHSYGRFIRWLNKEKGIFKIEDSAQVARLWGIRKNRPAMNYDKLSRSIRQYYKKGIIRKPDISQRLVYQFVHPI
The following applies: protein: recombinant; tags: N-terminal GST; dsDNA, one strand shown. The method, boiled down:
as §1

For a further experiment, the target named is T10, ETV7 (Homo sapiens, UniProt Q9Y603 1-341).
T10 sequence: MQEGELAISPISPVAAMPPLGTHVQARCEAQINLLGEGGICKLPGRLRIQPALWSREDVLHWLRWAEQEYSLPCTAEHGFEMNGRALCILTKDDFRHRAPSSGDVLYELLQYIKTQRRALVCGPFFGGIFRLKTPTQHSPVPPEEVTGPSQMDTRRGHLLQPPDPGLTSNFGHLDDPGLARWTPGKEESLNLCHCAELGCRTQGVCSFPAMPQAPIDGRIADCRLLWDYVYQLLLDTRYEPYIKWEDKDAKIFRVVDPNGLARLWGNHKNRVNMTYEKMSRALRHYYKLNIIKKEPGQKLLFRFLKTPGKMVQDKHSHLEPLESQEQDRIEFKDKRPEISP
As to conditions: protein: recombinant; tags: N-terminal GST; dsDNA, one strand shown. Put shortly:
as §1

A further experiment has as its target T11, ELF5 (Homo sapiens, UniProt Q9UKW6-2 1-255).
T11 sequence: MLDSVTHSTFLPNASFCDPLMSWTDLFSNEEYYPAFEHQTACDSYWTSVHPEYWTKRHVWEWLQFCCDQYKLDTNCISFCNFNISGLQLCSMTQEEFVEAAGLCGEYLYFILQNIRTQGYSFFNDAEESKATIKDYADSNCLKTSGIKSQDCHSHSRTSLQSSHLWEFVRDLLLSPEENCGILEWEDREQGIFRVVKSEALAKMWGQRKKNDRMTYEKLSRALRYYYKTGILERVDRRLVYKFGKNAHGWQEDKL
As to conditions: protein: recombinant; tags: N-terminal GST; dsDNA, one strand shown. The method, boiled down:
as §1

The target in the next experiment is T12, ETV3 (Homo sapiens, UniProt P41162-2 1-143).
T12 sequence: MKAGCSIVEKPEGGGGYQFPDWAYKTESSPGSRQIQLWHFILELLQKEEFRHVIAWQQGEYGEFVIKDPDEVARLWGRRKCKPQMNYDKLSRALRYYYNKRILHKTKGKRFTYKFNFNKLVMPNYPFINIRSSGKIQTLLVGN
As to conditions: protein: recombinant; tags: N-terminal GST; dsDNA, one strand shown. Put shortly: as §1

A further experiment has as its target ETV6 (Homo sapiens, UniProt P41212 1-452). The following applies: protein: recombinant; tags: N-terminal GST; dsDNA, one strand shown. Put shortly: as §1

CRX, sequence (O43186 whole entry): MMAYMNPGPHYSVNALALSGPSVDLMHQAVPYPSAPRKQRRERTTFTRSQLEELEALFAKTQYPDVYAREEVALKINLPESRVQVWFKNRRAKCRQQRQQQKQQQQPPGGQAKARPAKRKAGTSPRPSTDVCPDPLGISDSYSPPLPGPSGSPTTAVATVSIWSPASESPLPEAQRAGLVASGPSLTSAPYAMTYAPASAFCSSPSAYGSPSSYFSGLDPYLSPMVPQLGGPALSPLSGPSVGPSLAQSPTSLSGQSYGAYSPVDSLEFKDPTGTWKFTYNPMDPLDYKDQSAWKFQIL
ELF4, sequence (Q99607 whole entry): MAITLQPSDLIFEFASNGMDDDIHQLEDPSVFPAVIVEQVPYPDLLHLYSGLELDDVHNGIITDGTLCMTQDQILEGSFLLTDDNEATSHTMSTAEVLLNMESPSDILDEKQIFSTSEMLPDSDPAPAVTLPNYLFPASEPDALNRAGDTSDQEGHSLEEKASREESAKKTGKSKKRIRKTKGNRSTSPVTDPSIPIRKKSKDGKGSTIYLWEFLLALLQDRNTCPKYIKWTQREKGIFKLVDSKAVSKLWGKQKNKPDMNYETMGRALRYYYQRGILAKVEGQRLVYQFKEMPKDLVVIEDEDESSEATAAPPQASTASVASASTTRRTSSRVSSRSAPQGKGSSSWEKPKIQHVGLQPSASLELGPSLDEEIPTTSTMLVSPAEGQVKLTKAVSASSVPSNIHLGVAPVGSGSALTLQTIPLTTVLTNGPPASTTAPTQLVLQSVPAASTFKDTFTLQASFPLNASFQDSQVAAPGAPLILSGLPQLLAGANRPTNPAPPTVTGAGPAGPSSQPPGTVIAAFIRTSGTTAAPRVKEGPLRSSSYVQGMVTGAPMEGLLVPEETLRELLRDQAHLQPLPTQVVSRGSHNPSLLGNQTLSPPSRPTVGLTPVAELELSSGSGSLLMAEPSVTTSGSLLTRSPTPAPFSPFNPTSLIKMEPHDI
ETV6, sequence (P41212 whole entry): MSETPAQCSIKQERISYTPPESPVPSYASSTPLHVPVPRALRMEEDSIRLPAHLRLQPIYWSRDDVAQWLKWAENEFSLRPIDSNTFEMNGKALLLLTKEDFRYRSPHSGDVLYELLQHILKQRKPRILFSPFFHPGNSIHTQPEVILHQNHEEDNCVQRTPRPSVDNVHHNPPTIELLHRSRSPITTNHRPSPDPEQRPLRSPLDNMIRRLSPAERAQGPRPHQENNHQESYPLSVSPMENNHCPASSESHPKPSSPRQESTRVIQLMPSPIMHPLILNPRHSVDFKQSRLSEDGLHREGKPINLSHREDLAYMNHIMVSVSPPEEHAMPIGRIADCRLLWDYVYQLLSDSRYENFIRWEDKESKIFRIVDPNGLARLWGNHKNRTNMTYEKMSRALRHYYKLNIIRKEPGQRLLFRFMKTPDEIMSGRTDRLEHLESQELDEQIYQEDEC
ETV1, sequence (P50549 whole entry): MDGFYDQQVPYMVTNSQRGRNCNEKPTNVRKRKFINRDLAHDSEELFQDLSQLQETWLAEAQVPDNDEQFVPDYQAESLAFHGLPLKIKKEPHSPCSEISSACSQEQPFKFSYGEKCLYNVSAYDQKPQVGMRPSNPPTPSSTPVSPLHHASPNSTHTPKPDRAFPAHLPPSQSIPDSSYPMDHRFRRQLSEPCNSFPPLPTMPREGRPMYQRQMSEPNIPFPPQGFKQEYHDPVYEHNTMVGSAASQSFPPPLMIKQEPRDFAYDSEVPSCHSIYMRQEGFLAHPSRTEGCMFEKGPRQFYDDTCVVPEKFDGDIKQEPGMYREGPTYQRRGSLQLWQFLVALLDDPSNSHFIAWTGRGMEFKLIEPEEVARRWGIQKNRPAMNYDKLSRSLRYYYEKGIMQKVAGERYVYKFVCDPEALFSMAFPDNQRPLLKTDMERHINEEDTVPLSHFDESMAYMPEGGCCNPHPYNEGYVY
HSF1, sequence (Q00613 whole entry): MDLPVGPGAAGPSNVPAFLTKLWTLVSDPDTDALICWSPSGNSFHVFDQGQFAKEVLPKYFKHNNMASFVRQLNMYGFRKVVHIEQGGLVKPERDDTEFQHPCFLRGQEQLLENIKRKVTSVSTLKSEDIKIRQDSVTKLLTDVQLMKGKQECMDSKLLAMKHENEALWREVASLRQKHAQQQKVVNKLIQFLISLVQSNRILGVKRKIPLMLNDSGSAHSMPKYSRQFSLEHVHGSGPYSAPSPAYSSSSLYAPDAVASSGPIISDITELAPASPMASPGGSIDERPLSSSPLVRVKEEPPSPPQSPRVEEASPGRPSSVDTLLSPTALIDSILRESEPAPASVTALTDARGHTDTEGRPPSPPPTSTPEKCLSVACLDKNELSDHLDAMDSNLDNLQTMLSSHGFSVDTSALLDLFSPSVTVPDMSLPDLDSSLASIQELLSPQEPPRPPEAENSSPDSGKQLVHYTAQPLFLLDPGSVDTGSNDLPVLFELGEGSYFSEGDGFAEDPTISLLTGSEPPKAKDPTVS

With CCGCAT, the binding signal with FEV is 1.49 fold enrichment (6-mer frequency, TF over GST control); in the experiment with ETV5, 1.65 fold enrichment (6-mer frequency, TF over GST control); with HSF1 it was 1.13 fold enrichment (6-mer frequency, TF over GST control); with SPIC it was 1.53 fold enrichment (6-mer frequency, TF over GST control); with ELF4, 1.62 fold enrichment (6-mer frequency, TF over GST control); with ELK4 it was 1.31 fold enrichment (6-mer frequency, TF over GST control). Moreover, the binding signal with ETV2 is 1.52 fold enrichment (6-mer frequency, TF over GST control); with ELF3 it was 1.95 fold enrichment (6-mer frequency, TF over GST control); in the experiment with CRX, 1.19 fold enrichment (6-mer frequency, TF over GST control); in the experiment with ETV1, 1.59 fold enrichment (6-mer frequency, TF over GST control); in the experiment with ERF, 1.46 fold enrichment (6-mer frequency, TF over GST control); in the experiment with ETV3L, 1.6 fold enrichment (6-mer frequency, TF over GST control). Besides, the binding signal is 1.56 fold enrichment (6-mer frequency, TF over GST control) with ETS2; 1.64 fold enrichment (6-mer frequency, TF over GST control) with SPDEF; 1.44 fold enrichment (6-mer frequency, TF over GST control) with ETV7; 1.75 fold enrichment (6-mer frequency, TF over GST control) with ELF5; 1.57 fold enrichment (6-mer frequency, TF over GST control) with ETV3; 1.59 fold enrichment (6-mer frequency, TF over GST control) in the experiment with ETV6.
